Each structure is given as a SMILES string. Active and inactive are the calls of the source.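 The calls were made as follows: active = mean inhibition over 43.08%, the solvent-only control mean plus 3 SD; inactive = the rest.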

The target in this assay is Nuclear receptor coactivator 3 (Homo sapiens) (UniProt Q9Y6Q9). Nature of the assay: SRC3 coactivator transcriptional activity inhibitors, confirmation, cell-based, luminescence, quadruplicate (AID 588792).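 Also: 0% = DMSO treated cells and 100% = gossypol at 36 µM.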 As to conditions: HEK293 GAL4-SRC3 luciferase reporter, at 3.6 µM, active compounds read high. (In a reporter assay the amount or activity of a reporter protein is the signal.)
Nuclear receptor coactivator 3 (Homo sapiens), sequence (Q9Y6Q9 whole entry, looked up, the tested form may be a part): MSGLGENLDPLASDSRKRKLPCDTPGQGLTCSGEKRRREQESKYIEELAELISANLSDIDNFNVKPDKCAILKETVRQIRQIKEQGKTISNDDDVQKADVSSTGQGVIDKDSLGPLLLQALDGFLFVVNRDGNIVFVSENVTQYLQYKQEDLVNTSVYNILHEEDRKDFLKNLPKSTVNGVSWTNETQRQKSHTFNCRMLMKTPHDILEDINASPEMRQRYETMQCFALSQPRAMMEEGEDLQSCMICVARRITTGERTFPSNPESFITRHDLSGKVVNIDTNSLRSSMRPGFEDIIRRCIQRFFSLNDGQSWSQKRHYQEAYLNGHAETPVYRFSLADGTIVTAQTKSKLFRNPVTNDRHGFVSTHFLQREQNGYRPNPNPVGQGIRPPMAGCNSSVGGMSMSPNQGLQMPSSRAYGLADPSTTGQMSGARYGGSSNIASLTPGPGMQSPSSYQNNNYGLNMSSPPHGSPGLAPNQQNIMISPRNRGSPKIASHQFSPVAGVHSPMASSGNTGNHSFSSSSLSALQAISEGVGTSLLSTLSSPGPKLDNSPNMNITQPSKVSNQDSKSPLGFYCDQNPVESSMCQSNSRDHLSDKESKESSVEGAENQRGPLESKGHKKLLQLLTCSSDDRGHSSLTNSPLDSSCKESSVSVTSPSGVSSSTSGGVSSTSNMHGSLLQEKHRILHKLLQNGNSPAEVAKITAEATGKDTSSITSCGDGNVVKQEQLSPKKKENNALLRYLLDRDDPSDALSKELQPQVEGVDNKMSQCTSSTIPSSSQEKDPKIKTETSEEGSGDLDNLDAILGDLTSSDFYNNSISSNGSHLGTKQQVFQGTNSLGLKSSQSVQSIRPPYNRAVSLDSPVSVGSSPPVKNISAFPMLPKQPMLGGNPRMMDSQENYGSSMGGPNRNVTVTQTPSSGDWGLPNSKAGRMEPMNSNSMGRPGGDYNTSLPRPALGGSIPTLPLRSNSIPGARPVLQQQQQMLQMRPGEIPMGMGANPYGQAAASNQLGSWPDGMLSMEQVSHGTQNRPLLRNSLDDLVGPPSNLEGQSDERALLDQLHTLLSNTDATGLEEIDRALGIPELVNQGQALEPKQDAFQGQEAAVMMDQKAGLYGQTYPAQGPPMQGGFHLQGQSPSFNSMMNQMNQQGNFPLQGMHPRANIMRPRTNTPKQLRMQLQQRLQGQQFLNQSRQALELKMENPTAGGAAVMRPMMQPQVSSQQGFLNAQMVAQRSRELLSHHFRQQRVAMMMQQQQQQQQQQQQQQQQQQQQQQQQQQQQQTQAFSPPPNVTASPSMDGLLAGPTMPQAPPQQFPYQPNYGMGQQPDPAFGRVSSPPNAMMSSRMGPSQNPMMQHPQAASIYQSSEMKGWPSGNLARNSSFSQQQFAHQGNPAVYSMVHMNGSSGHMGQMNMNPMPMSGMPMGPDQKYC
By inhibition is commonly meant the relative decrease from the control value, in per cent. As to `COc1ccc(N2CCN(c3nc(NCCc4ccc(OC)c(OC)c4)nc(OC)n3)CC2)cc1`, the inhibition was 6.14% (inactive). Take `CC(=O)c1c(C)[nH]c(C(=O)OCC(=O)Nc2ccc(C)cc2[N+](=O)[O-])c1C`: the inhibition is 32.4% (inactive). In the case of `[O-]C(=C(C(=S)Nc1cccc2ccccc12)[n+]1ccccc1)c1ccc2c(c1)OCCO2`, the inhibition is 3.21% (inactive).

For the compound `Cc1ccc(O)c(C(=O)c2cnc3c(c2)COc2ccccc2-3)c1`, the inhibition was -8.22% (inactive). As to `CC(=O)c1c(C(C)=O)c(C)n(-c2ccc3ncccc3c2)c1C`, the inhibition is 15.4% (inactive). For the compound `CC12CN3CC(C)(CN(C1)C3c1ccccc1F)C2` (centres undefined), the inhibition was 2.53% (inactive).

For `Cc1ccc(C(=O)N(Cc2cccs2)C2CCS(=O)(=O)C2)cc1` (centres undefined), the inhibition was -5.57% (inactive). `Cc1noc(C)c1COC(=O)c1cc(F)c(F)cc1Cl`: the inhibition was 2.84% (inactive). Consider `CC(C)C(=O)N1CCN(c2ccc(NC(=O)COc3ccccc3[N+](=O)[O-])cc2)CC1`, for which the inhibition was 12.7% (inactive). Then `Cc1cc(C=C2C(=O)c3ccccc3C2=O)c(C)n1-c1ccccc1`, with 67.5% (active).

`C/C(=N\NC(N)=S)C1C2C3CC4C5CC(C42)C1C53` (centres undefined): the inhibition is 28.5% (inactive). As to `O=C(O)c1cc(NS(=O)(=O)c2ccc(N3CCOCC3)c([N+](=O)[O-])c2)cc(C(=O)O)c1`, the inhibition was 1.8% (inactive). With `Cc1cccc(NC(=O)c2cc(-c3ccccn3)nc3ccccc23)c1C`, the inhibition is -9.5% (inactive).

In the case of `CCOc1c(Br)cc(CNC2CCCCCCC2)cc1OC`, the inhibition was -5.01% (inactive).

Regarding `CCSc1ccccc1C(=O)NCc1ccc2c(c1)OCO2`, the inhibition was 1.07% (inactive). The figure for `CCOc1ccc(-c2cc(C)n3nc(C(N)=O)cc3n2)cc1` is 32.9% (inactive); for `Cc1cccc(C)c1OCC(=O)N(Cc1cccs1)C1CCS(=O)(=O)C1` (centres undefined) it is 8.07% (inactive); for `NC(=S)N/N=C1\CCOc2ccc(Cl)cc21` it is 34.6% (inactive). With `CCOC(=O)c1ccc2nc(Nc3nc4ccc(F)cc4s3)sc2c1`, the inhibition was 15.2% (inactive). As for `CCCCNC1C(CC)C(CCC)C(C#N)(C#N)C1(C#N)C#N` (centres undefined), the inhibition is 3.79% (inactive).

Consider `COc1ccc(C)cc1NC(=O)c1nnn(Cc2cccc(F)c2)c1N`, for which the inhibition was 22.3% (inactive). The figure for `CCCCN(CCCC)C(=O)CSc1nnc(-c2cc(OC)c(OC)c(OC)c2)o1` is -1.92% (inactive). Regarding `COc1ccc(CCNC(=O)COc2ccc(N(C)S(=O)(=O)c3ccc(Cl)cc3)cc2)cc1`, the inhibition is 10.9% (inactive). Take `CCCCc1nc2ccccc2c(N)c1CCC` (tested in a mixture with another compound): the inhibition is 8.62% (inactive). Turning to `CC(=O)Nc1cccc(C(=O)/C=C/c2ccc(Br)cc2)c1`, the inhibition is 10.8% (inactive).

Regarding `O=C(CCSc1ccc(Cl)cc1)N1CCN(c2ccc(O)cc2)CC1`, the inhibition is 3.85% (inactive). As for `O=C(NCc1ccc(Cl)cc1)c1cccc(NC(=O)c2ccccc2)c1`, the inhibition was -5.52% (inactive). Take `O=C(NCCCn1ccnc1)C(=O)NCc1ccc(Cl)cc1`: the inhibition is 20.3% (inactive).

As to `Cc1ccc(C)c(N2CCN(C(=O)C34CC5CC(C3)CC(n3nnc(C)n3)(C5)C4)CC2)c1`, the inhibition is 3.92% (inactive). Consider `CCCNc1nc(OC(C(F)(F)F)C(F)(F)F)nc(OC(C(F)(F)F)C(F)(F)F)n1`, for which the inhibition was 7.26% (inactive). For `COc1cc(C2C(C#N)=C(SC)NC3=C2C(=O)CCC3)ccc1O` (centres undefined), the inhibition is 20.9% (inactive). Turning to `N#C/C(C(N)=O)=C1/CCc2ccccc2N1`, the inhibition was 21.2% (inactive). With `CC(=O)N1CCc2cc(S(=O)(=O)NCCC(=O)NCCc3ccc(Cl)cc3)ccc21`, the inhibition was -9.13% (inactive). Consider `Cc1nc(Nc2nc(CSc3nc4ccccc4[nH]3)cc(=O)[nH]2)nc2ccccc12`, for which the inhibition is -5.42% (inactive). Regarding `CCn1cc(C(=O)NCc2ccco2)c(=O)c2cc(S(=O)(=O)N3CCCCCC3)ccc21`, the inhibition is 20% (inactive). With `CCCCNC(=O)c1onc(CSc2cc(C)cc(C)c2)c1C(=O)NCCCC`, the inhibition was 7.83% (inactive). On to `COc1ccc(Oc2ccc(/C=C/C(=O)c3ccc(O)cc3)cc2[N+](=O)[O-])cc1`, for which the inhibition was -5.49% (inactive). Consider `COc1ccc(C(=O)Nc2c(-c3cccs3)c(=O)c3ccccc3n2C)cc1`, for which the inhibition is -10.2% (inactive). Consider `COC(=O)N/N=C/c1cn(Cc2ccc(Cl)cc2Cl)c2ccccc12`, for which the inhibition is 18.6% (inactive).
